# Measured values published in PubChem BioAssay AID880 (National Center for Advancing Translational Sciences (NCATS), 2007).
# Several values for one entry are separate records, joined by “and”; a condition that tells them apart may be missing. Equal entries are not always repeated. Hit rate of the full screen: of about 230,000 compounds, about 1,000 (0.43%) were called active. What follows is part of a selection rich in actives, with near analogues and random picks from the rest. Entries that show only a call come without a potency. A number with no mark means an inactive call. Calls come from the whole dose curve; as a rule, active = well fitted inhibition curve with a large enough effect (not every such curve was filed as active); inactive = no such curve, though single readings can be large or run the other way.
# Molecular target: Guanine nucleotide-binding protein G(i) subunit alpha-1 (Homo sapiens) (UniProt P63096)
# Sequence (P63096 whole entry, looked up): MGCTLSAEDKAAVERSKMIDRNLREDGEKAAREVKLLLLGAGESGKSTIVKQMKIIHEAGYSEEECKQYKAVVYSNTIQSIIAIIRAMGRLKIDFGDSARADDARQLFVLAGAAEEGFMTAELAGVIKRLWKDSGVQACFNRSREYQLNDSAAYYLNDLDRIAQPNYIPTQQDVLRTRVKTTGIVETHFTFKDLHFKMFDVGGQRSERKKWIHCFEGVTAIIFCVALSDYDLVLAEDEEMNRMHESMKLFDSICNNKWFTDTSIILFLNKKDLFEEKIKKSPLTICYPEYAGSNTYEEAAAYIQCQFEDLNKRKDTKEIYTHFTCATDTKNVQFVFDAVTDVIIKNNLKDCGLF
# Experiment: qHTS Assay for Inhibitors of RGS12 GoLoco Motif Activity (Red Fluorophore); note: nearly all actives have a fitted effect of over 30% in size
# Details: Gai1:RGS12 GoLoco peptide FP, rhodamine, 10 min; series mostly up to 61.6 µM
# Potency is the fitted concentration of half-maximal effect.
SMILES,Potency,"activity, negative = inhibition"
COc1ccc(CC(=O)N2N=C(C)CC2(O)C(F)(F)F)cc1 (configuration not stated),inactive,
Cc1ccnc(-n2sc3ccccc3c2=O)n1,14.1 µM (active),
COc1ccc(-c2nc(CS(=O)CC(=O)NCc3cccnc3)c(C)o2)cc1OC (configuration not stated),inactive,
O=C1CC(c2ccccc2)=NN1c1ccc([N+](=O)[O-])cc1,inactive,
OCC(CO)NC1C[C@](O)(CO)[C@@H](O)[C@H](O)[C@H]1O (some centres not stated),inactive,
COc1ccc(-c2csc3nc(-c4ccccc4F)oc(=O)c23)cc1OC,inactive,
CC[N+](C)(CC)CCC[n+]1c(-c2ccccc2)c2cc(N)ccc2c2ccc(N)cc21,4.47 µM (active) and 12.6 µM (active),
COc1ccc(CCCOC(Cn2ccnc2)c2ccc(OC)cc2)cc1 (configuration not stated),inactive,
C=C(C(C)=O)C(O)c1ccc([N+](=O)[O-])cc1 (configuration not stated),inactive,
O=C(CSc1nc2ccccc2s1)Nc1ccc(C(=O)O)cc1,inactive,
CCCCCCn1c(SCC(=O)c2ccccc2)nc2c1c(=O)[nH]c(=O)n2C,inactive,
CC1(C)CC(=O)C=C(N2CCCC2)C1,inactive,
N#C/C(=C\c1ccc(-c2cccc([N+](=O)[O-])c2)o1)C(=O)NCCN1CCOCC1,inactive,
COc1ccc2c(c1)C(=C(C#N)C#N)C(=O)N2CCc1ccccc1,inactive,
Cc1ccccc1C(=O)Nc1ccc(N2CCCCCC2)cc1,inactive,
O=C(Nc1cccc(F)c1)N1CCC2(CC1)CCN(S(=O)(=O)c1ccccc1)CC2,inactive,
COC1(C2=NCCN2)COc2ccccc2O1 (configuration not stated),inactive,
COc1ccc2c(-c3ccccc3)cc(SCC(=O)N(C)C3CCS(=O)(=O)C3)nc2c1 (configuration not stated),inactive,
CCOC(=O)c1cnc2[nH]c3ccccc3n2c1=O,inactive,
CN(C)C(=O)c1nc2ccc(Cl)cn2c1CNCc1cccc(OC(F)(F)F)c1,inactive,
COCCOC(=O)c1sc(=S)n(CCOC)c1N,12.6 µM (active),
O=C(NCc1ccco1)O[C@@H]1C(=O)c2cc(Br)ccc2O[C@H]1c1ccc2c(c1)OCO2,inactive,
COc1ccc(/C=C/C2=CC(C)(C)NC(=S)N2)c(OC)c1,inactive,
Cc1ccccc1CN(c1ccc(C(=O)NCC2CCCO2)cc1)S(C)(=O)=O (configuration not stated),inactive,
O=C(C/C(=N\NC(=O)c1ccccc1Br)C(F)(F)F)c1cccs1,inactive,

SMILES,Potency,"activity, negative = inhibition"
CN(C)/C(CN1CCCCC1)=C1\N=C(c2ccccc2)OC1=O,inactive,
CCOc1ccc(N=NS(=O)(=O)O)cc1,,-17.6% [at 14.2 µM]
CC(=O)Nc1cccc([N+](=O)[O-])c1,inactive,
Cc1ccc(C(=O)N/C(=C/c2ccco2)C(=O)NCCc2c[nH]c3ccccc23)cc1C,inactive,
CCn1c(=O)c2cc(C(=O)Nc3cccc(C(C)=O)c3)sc2c2ccccc21,inactive,
O=[N+]([O-])c1cc(S(=O)(=O)CCCN2CCOCC2)ccc1F,inactive,
CCCCNC(=O)Nc1c(C)cc(SC#N)cc1C,inactive,
CN(C)CCCCCN(C)Cc1cc2ccccc2o1,inactive,
CC(O)COc1ccccc1 (configuration not stated),inactive,
O=c1[nH]c(=O)c2nc3ccccc3nc2[nH]1,inactive,
C[N+](C)(C)CCNC(=O)c1c(O)c2c([nH]c1=O)CCCC2,1.12 µM (active),
Cc1ccccc1NC(=S)Nc1cccc([N+](=O)[O-])c1,inactive,
O=C(CSc1ncnc2c1cnn2CCc1ccccc1)Nc1ccc(F)cc1,inactive,
COc1ccc(-c2nc(-c3ccccc3)oc2Nc2ccc3ccccc3c2)cc1,inactive,
C=CC(=O)c1ccc2ccccc2c1,inactive,
CC1(C)C2CCC1(C)C(OC(=O)c1ccc(O)cc1)C2 (configuration not stated),inactive,
CN(C)c1nc(=Nc2cccc(Cl)c2)ss1,inactive,
CC(=O)Nc1ccc(NC(=O)COc2ccc(S(=O)(=O)NC(C)c3ccccc3)cc2)cc1 (configuration not stated),inactive,
O=c1[nH]c2cccnc2n1-c1ccc([N+](=O)[O-])cc1,inactive,
c1ccc2sc(SCCSc3nc4ccccc4s3)nc2c1,,2.61% [at 14.2 µM]
C=C/C1=C/Cc2ccccc2[C@H](C[N+](=O)[O-])C(C(=O)OC)(C(=O)OC)C1,inactive,
COc1ccc(-c2nc(CS(=O)CC(=O)N3CCc4ccccc4C3)c(C)o2)cc1 (configuration not stated),inactive,
CC(=O)OC1C([N+]2(C)CCCCC2)C[C@H]2C3CC[C@H]4C[C@H](OC(C)=O)C([N+]5(C)CCCCC5)CC4(C)C3CCC12C (some centres not stated),inactive,
COc1ccc(C2C(C#N)=C(N)Oc3cc(N)ccc32)cc1OC (configuration not stated),inactive,
COC(C(=O)Nc1ccc(S(=O)(=O)Nc2ccc(C)c(C)c2)cc1)c1ccccc1 (configuration not stated),inactive,

SMILES,Potency,"activity, negative = inhibition"
O=c1[nH]n(-c2ccc([N+](=O)[O-])cc2)c(=O)c2ccccc12,14.1 µM (active),
CCOC(=O)/C(C#N)=C/c1ccc(N2CCCCC2)cc1,inactive,
CC(C)c1cnc(NC(=O)Cc2ccccc2)s1,inactive,
O=C(OCc1ccccc1)c1ccc(O)cc1,inactive,
Oc1ccc(CNc2ccccc2O)cc1,inactive,
COC(=O)c1nn(-c2cccc(Cl)c2)ccc1=O,inactive,
COC(=O)CCCCCN1C(=O)NC(c2ccc(-c3ccccc3)cc2)C(C(=O)OCc2ccccc2)=C1C (configuration not stated),inactive,
CC(O)[C@@H](N)C(=O)O (some centres not stated),inactive,
N#Cc1cccc(CS(=O)(=O)c2nnnn2-c2cc(C(F)(F)F)cc(C(F)(F)F)c2)c1,inactive,
CC(=O)/C(C)=N/O,inactive,
OC[C@H]1O[C@@H](n2cnc3c(NC4CCCC4)ncnc32)[C@H](O)[C@H]1O,inactive,
COC(=O)/C=C\C(=O)Nc1cccc([N+](=O)[O-])c1,0.891 µM (active),
CCc1ccc(-n2c(SCc3cc(=O)n4cc(Br)ccc4n3)nc3[nH]ncc3c2=O)cc1,inactive,
Cc1cccc([C@H]2[C@@H]3C=CC[C@@H](C)[C@@H]3C(=O)N2Cc2ccccc2)c1,inactive,
O=C(Nc1ccc(N2CCOCC2)cc1)c1ccc(-c2ccccc2[N+](=O)[O-])o1,inactive,
O=C1CC(N2CCN(C(c3ccccc3)c3ccccc3)CC2)C(=O)N1 (configuration not stated),inactive,
CCOC(=O)N1CCC(N(CCOC)C(=O)Nc2ccc(C)c(C)c2)CC1,inactive,
C[C@]12CC[C@@H]3c4ccc(O)cc4C[C@@H](CCCCCCCCCS(=O)CCCC(F)(F)C(F)(F)F)C3[C@@H]1CC[C@@H]2O (some centres not stated),inactive,
CC(C)(C)NC(=O)c1ccc(Cn2cc(C(F)(F)F)ccc2=O)cc1,inactive,
COc1ncnc2c1N=C1CC(C)(C)CC(N)=C1S2,25.1 µM (active),
Cc1ccnc(Nc2nc3ccccc3s2)n1,inactive,
Cc1ccnc(SCC(N)=O)n1,inactive,
CC(=O)N(CC(O)CO)c1c(I)c(C(=O)NCC(O)CO)c(I)c(C(=O)NCC(O)CO)c1I (configuration not stated),inactive,
CC(=O)N/N=C(\C)c1ccc(Br)cc1Br,inactive,
O=C(CSc1nc(-c2ccccc2)cs1)Nc1cccc([N+](=O)[O-])c1,inactive,

SMILES,Potency,"activity, negative = inhibition"
CC1(C)OC(=O)N2CCc3ccccc3C21C (configuration not stated),inactive,
O=[N+]([O-])c1c(NCCO)cc(Sc2nc3ccccc3s2)c2nonc12,8.91 µM (active),
Cc1cccc(-n2c(=O)c3c(C)c(C)sc3n(CC(N)=O)c2=O)c1,inactive,
CCCCCCCC[n+]1cccc(C(=O)N2c3c(nc(N)[nH]c3=O)NC(C)C2C)c1 (configuration not stated),11.2 µM (active),
NC1CCN(O)C1=O (configuration not stated),inactive,
NC(=O)c1nsc(C(=O)N(CC(=O)NCc2ccc(F)cc2)Cc2ccco2)c1N,inactive,
Cc1ccc(-c2nc3ccccc3[nH]c2=O)cc1,inactive,
CC(Oc1ccc(-c2ccccc2)c(F)c1)c1ccn(S(=O)(=O)c2cccc3ccccc23)n1 (configuration not stated),inactive,
COc1ccc(C)cc1-n1nnnc1SCc1nc2ccccc2c(=O)[nH]1,inactive,
CCOC(=O)c1cc2n(c1N)-c1ccccc1C2=O,17.8 µM (active),
O=C(O)/C=C/c1ccc(OCCCF)cc1,inactive,
Cc1cc(C(=O)NNC(=S)Nc2ccccc2C)cs1,inactive,
COc1ccc(-c2c(C)cc3oc(=O)cc(-c4ccccc4)c3c2C)cc1C=O,inactive,
O=[N+]([O-])c1ccc(N2CCN(CC(O)COc3ccccc3)CC2)cc1 (configuration not stated),inactive,
C/C=C(\C)C(=O)OC1C(OC(=O)C2(C)OC2C)c2cc3ccc(=O)oc3cc2OC1(C)C (configuration not stated),inactive,
CCOC(=O)C1(CC2CCCCO2)CCN(Cc2nc(-c3cccs3)oc2C)CC1 (configuration not stated),inactive,
Cc1cccc(Br)c1,inactive,
O=P(O)(O)C(O)c1ccc2ccccc2c1 (configuration not stated),inactive,
COC(=O)[C@@H]1CC2=CC(=O)CC[C@]2(C)[C@@]23O[C@@H]2C[C@@]2(C)[C@@H](CC[C@@]24CCC(=O)O4)[C@H]13,inactive,
CCOC(=O)C1=NO[C@@]2(C=C(Br)C(=O)[C@H]3O[C@H]32)C1,inactive,
Cc1cc2nc3c(=O)[nH]c(=O)nc-3n(C[C@H](O)[C@H](O)[C@H](O)CO)c2cc1C,17.8 µM (active),
CC1(C)CC(N2CCN(C(c3ccccc3)c3ccccc3)CC2)=CC(=[N+]2CCCCC2)C1,17.8 µM (active),
Cc1ccccc1Cn1c2ccccc2c2cnn(CC(=O)NCc3ccco3)c(=O)c21,inactive,
Cc1ccc2c(CC(=O)NCc3cccs3)coc2c1,inactive,
C=CCSc1nc(N)cc(=O)[nH]1,inactive,

SMILES,Potency,"activity, negative = inhibition"
O=C(c1ccccc1)c1ccc(OCC(O)CN2CCCC2)cc1 (configuration not stated),inactive,
COC(=O)c1ccccc1NC(=S)NC(=O)c1ccccc1F,inactive,
COc1ccccc1C1CCN(C(=S)Nc2ccc(Br)cc2)CC1,inactive,
N#C/C(=C/c1ccc(N2CCCCC2)o1)C(=O)NCCc1c[nH]c2ccccc12,inactive,
Cc1ccc(CCCOC(=O)C[N+]2(C)CCCC2)cc1,7.08 µM (active),
O=C1OCCN1C(=O)[C@H]1[C@H](c2ccc(Cl)cc2)C(c2cccc(Cl)c2)=NN1c1ccc(Br)cc1,inactive,
NC(=O)c1sc(-c2ccsc2)cc1N,inactive,
S=C(Nc1cccc(Br)c1)N1CCn2cccc2C1c1cccnc1 (configuration not stated),inactive,
COc1cccc([C@@H]2Oc3ccc(Br)cc3C(=O)[C@H]2OC(=O)NCCc2ccc(OC)c(OC)c2)c1,inactive,
O=C1NC(c2ccc(-c3ccccc3[N+](=O)[O-])o2)C(C(=O)c2ccc(Cl)cc2)C(O)(C(F)(F)F)N1 (configuration not stated),inactive,
Cc1cc(C)cc(NC(=S)NCc2ccc(F)cc2)c1,inactive,
COc1cc(/C=N/NC(=S)Nc2cccnc2)cc(OC)c1O,inactive,
CC(C)(C)C1CCC(=NNC(=O)c2cc(-c3ccccc3)n[nH]2)CC1 (configuration not stated),inactive,
COc1cccc(-c2cc(=O)c3cc(NC(=O)c4ccc(C)cc4)ccc3[nH]2)c1,inactive,
CCOC(=O)C1CCCN(C(=O)COc2ccc(N(C)S(=O)(=O)c3ccc(C)cc3)cc2)C1 (configuration not stated),inactive,
C=CC(=O)OCCOCCOCCOCCOC(=O)C=C,inactive,
Cc1nn(C)cc1N1C(=O)c2cccc3c(N)ccc(c23)C1=O,14.1 µM (active),
Cn1nc(C(F)(F)F)cc1C(=O)O,inactive,
Cc1csc(-c2coc3cc(O[C@@H]4O[C@H](CO)[C@@H](O)[C@@H](O)[C@H]4O)ccc3c2=O)n1,inactive,
CN(C)C(=O)c1coc2nc3ccccc3nc12,inactive,
C=C1O[C@@](CO)(n2cnc3c(N)ncnc32)[C@H](O)[C@@H]1O,inactive,
CC(C)=CCC[C@]1(C)[C@@H](CC=C(C)C)C[C@@]2(CC=C(C)C)C(=O)[C@]1(C(=O)C(C)C)C(=O)C(CC=C(C)C)=C2O,inactive,
